Assay outcomes: PubChem BioAssay, National Center for Advancing Translational Sciences (NCATS)
TDP1 inh = TDP1 (human) enzyme inhibition; 350,000 compounds, 0.28% hits; Q9NUW8; recombinant TDP1, AlphaScreen DNA substrate cleavage; Potency, µM (titrated, usually from 130 µM), without a hit: top-dose activity change, negative = inhibition, hits mostly inhibitors; further: potency means the concentration at half of the fitted maximal effect; nearly all actives have a fitted effect of over 40% in size
Target sequence (Q9NUW8 whole entry, looked up): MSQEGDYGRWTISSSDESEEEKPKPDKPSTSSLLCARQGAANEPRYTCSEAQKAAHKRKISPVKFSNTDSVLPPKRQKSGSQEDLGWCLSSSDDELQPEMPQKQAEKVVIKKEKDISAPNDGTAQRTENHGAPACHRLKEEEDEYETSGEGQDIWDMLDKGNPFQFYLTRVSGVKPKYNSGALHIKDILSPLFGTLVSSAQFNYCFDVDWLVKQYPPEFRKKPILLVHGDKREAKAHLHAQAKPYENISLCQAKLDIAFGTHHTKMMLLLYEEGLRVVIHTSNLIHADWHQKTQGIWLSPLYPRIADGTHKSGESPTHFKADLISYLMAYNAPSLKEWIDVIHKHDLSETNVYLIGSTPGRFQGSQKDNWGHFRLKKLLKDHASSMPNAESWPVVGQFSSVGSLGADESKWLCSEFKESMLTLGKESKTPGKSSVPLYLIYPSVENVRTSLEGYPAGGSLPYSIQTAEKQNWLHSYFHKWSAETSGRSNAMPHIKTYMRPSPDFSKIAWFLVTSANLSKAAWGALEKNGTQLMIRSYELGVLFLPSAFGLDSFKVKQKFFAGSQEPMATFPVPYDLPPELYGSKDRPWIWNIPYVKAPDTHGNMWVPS
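Compounds were preincubated with Tdp1 (1 nM final) for 15 min at room temperature before substrate (15 nM final) started a 5 min reaction; beads (10 ug/ml final) were then added for 10 min before AlphaScreen detection.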
CtBP-E1A inh = blocks the CtBP interaction with E1A; AlphaScreen GST-E1A/His-CtBP binding, 1536-well; hits give low values; activity change, % (no concentration beside the values); 340,000 compounds, 0.49% hits; in the data active means activity change below about -65%; inconclusive means mostly about -30% to -63%
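Steps: dispense buffer (Tris pH 8.0, NaCl 300 mM, TCEP 1 mM, BSA, Tween 20); add 5X protein mix (GST-E1A, His-CtBP, 125 nM each); pin 23 nL compound; 2 h at 37 °C, dark; add 5X beads (50 ug/mL); 1 h; read.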
DT40 TDP1 CPT = growth inhibition of DT40 Tdp1-/-;hTDP1 cells with camptothecin (screen for TDP1 inhibitors) | chicken DT40 Tdp1-/-;hTDP1 cells + 20 nM CPT, ATP luminescence, 48 h | Potency, µM (highest dose often 46.2 µM), for inactives: at the highest dose activity change, negative = growth inhibition, usual class: inhibitors | 420,000 compounds, 12% hits; further: potency means the concentration at half of the fitted maximal effect; nearly all actives have a fitted effect of over 55% in size
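Cell growth measured by CellTiter-Glo luminescence after a minimum 48 h, 37 C compound exposure with 20 nM CPT in Tdp1-knockout DT40 cells stably expressing hTDP1, seeded 400/well; qHTS titration format.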
TDP1 cell noCPT = qHTS for Inhibitors of human tyrosyl-DNA phosphodiesterase 1 (TDP1): qHTS in cells in absence of CPT; DT40 Tdp1-/- hTDP1 cells, no CPT, ATP luminescence, 48 h; Potency, µM (series often up to 46.2 µM), inactives show top-dose activity change, negative = growth inhibition, actives largely listed as inhibitors; 420,000 compounds, 15% hits; AID 686978, 2013; further: potency means the concentration at half of the fitted maximal effect; nearly all actives have a fitted effect of over 55% in size
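Growth of hTDP1-complemented DT40 Tdp1-knockout cells is measured by ATP luminescence after at least 48 hr compound exposure at 37 °C, with DMSO substituting for the 20 nM CPT used in the parallel screen.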
IL1B secr inh = inflammasome signaling inhibition, IL-1 beta readout | THP-1 LPS/ATP IL-1B secretion, AlphaLISA, 16 h; hits give low values | 360,000 compounds, 4.7% hits | activity change, % at 57.5 µM; in the data active means activity change below about -50%; inconclusive means mostly about -30% to -49%
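THP-1 cells pretreated 1 hr with compounds (up to 57.5 uM final), then stimulated with LPS (250 ng/mL final) plus ATP (1.25 mM final); secreted IL-1B measured by AlphaLISA after 16 hr, decreased signal indicating inhibition.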
Six1-Eya2 inh = blocks human Six1 binding to Eya2. Q15475+O00167. AlphaScreen GST-Six1/His-Eya2 binding, biochemical; hits give low values. activity change, % (no concentration beside the values). 360,000 compounds, 0.56% hits. AID 651725; in the data active means activity change below about -65%; inconclusive means mostly about -30% to -63%
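Compounds are tested against tagged Six1 and Eya2 proteins bridged by glutathione donor and nickel acceptor beads; after a one-hour incubation at 37 °C without light, AlphaScreen emission is recorded.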
Numbers without * were called inactive. Compounds with a hit are over-represented: about 18% of the library has one in this group of screens. Unless noted, the call rests on the fitted dose curve; in most records, active means well fitted curve in the direction sought with a large enough effect; inconclusive means small, poorly fitted or top-dose-only effect, or another doubt; inactive means no such curve, though single readings can be large; an effect the other way counts as inactive or inconclusive. On the % scale 0 is the no-effect control and ±100 the full control effect.

How did CN(C)c1ccc(/C=C/c2cc3ccccc3cn2)cc1 do in these assays?
DT40 TDP1 CPT: 0.45µM*; TDP1 cell noCPT: 0.45µM*

How did CCN(CC)c1nc(-c2ccccc2)ncc1S(=O)(=O)c1ccc(C)cc1 do in these assays?
CtBP-E1A inh: 25; DT40 TDP1 CPT: inconclusive; TDP1 cell noCPT: 16µM*; IL1B secr inh: 0; Six1-Eya2 inh: 17

Results for Cc1[nH]c2ccccc2c1/C=N/Nc1ccc(F)cc1F ?
TDP1 inh: 7%

How did CCOc1ccc(-c2noc(-c3csc([C@@H]4C[C@H](O)[C@@H](CO)O4)n3)n2)cc1 do in these assays?
CtBP-E1A inh: -4; DT40 TDP1 CPT: inconclusive; TDP1 cell noCPT: 23µM*; IL1B secr inh: -10; Six1-Eya2 inh: 6

What do the screens show for `Cc1cccc(-c2ccc(NC(=O)C3CCN(CC4CC4)CC3)cc2)c1`?
CtBP-E1A inh: 2; DT40 TDP1 CPT: inconclusive; TDP1 cell noCPT: 18µM*; IL1B secr inh: inconclusive; Six1-Eya2 inh: 0

Results for O=C(CN1C(=O)NC2(CCCC2)C1=O)N1CCN(S(=O)(=O)c2ccccc2)CC1 ?
TDP1 inh: 5%; CtBP-E1A inh: 4; DT40 TDP1 CPT: inconclusive; TDP1 cell noCPT: -8%; IL1B secr inh: 20; Six1-Eya2 inh: 15

What do the screens show for `CN(C)c1ccc(/C=C/c2nc3ccccc3s2)cc1`?
TDP1 inh: 8%; CtBP-E1A inh: inconclusive; DT40 TDP1 CPT: 16µM*; TDP1 cell noCPT: 0.1µM*; IL1B secr inh: -25; Six1-Eya2 inh: inconclusive

What do the screens show for `CC1CCN(C(=O)c2cc3c(=O)n(C)c4ccccc4c3s2)CC1`?
TDP1 inh: 5%; DT40 TDP1 CPT: 12µM*; TDP1 cell noCPT: inconclusive

How did O=C(CS(=O)c1ccc(Br)cc1)N1CCOCC1 (stereo not given) do in these assays?
DT40 TDP1 CPT: 24%; TDP1 cell noCPT: -3%; IL1B secr inh: 2; Six1-Eya2 inh: 8

What do the screens show for `COc1cc(NCc2ccc3nc(N)nc(N)c3c2C)cc(OC)c1OC`?
TDP1 inh: 19%; DT40 TDP1 CPT: 0.38µM*; TDP1 cell noCPT: 0.12µM*

What do the screens show for `Cc1cccc(OC(=O)n2c(=S)oc3cc(Cl)ccc32)c1`?
TDP1 inh: 6%; CtBP-E1A inh: 4; DT40 TDP1 CPT: 0%; TDP1 cell noCPT: inconclusive; IL1B secr inh: 8; Six1-Eya2 inh: 35

How did Cc1cccn2c(=O)c(C(=O)NCc3ccccc3Cl)c(O)nc12 do in these assays?
TDP1 inh: 4%; DT40 TDP1 CPT: 16µM*; TDP1 cell noCPT: 23µM*

Results for O=C1/C(=C\c2ccc(Br)o2)SC(=Nc2ccccc2)N1c1ccccc1 ?
TDP1 inh: 4%; CtBP-E1A inh: inconclusive; DT40 TDP1 CPT: -6%; TDP1 cell noCPT: inconclusive; IL1B secr inh: inconclusive; Six1-Eya2 inh: inconclusive

What do the screens show for `O=c1c2ccccc2nc(COc2ccccc2)n1/N=C/c1cn[nH]c1-c1ccccc1`?
TDP1 inh: 3%; CtBP-E1A inh: -1; DT40 TDP1 CPT: 21µM*; TDP1 cell noCPT: 16µM*; IL1B secr inh: -9; Six1-Eya2 inh: -5

Results for Nc1nc2c(ncn2-c2ccccc2)c(=O)[nH]1 ?
CtBP-E1A inh: -73*; DT40 TDP1 CPT: -5%; TDP1 cell noCPT: 2%; IL1B secr inh: 9; Six1-Eya2 inh: inconclusive

Results for CSc1nnc2c3c4c(sc3nc(-n3nc(C)cc3C)n12)COC(C)(C)C4 ?
TDP1 inh: 6%; CtBP-E1A inh: 9; DT40 TDP1 CPT: inconclusive; TDP1 cell noCPT: 29µM*; IL1B secr inh: 5; Six1-Eya2 inh: -2
